In PubChem BioAssay AID463254 (National Center for Advancing Translational Sciences (NCATS), 2010):
Among all 330,000 compounds or so, about 40 (0.01%) were called active. Entries that show only a call come without a potency. Calls follow the shape of the dose curve; as a rule, active = well fitted inhibition curve with a large enough effect; inconclusive = small, poorly fitted or top-dose-only effect, or effect the other way; inactive = flat fitted curve, though single readings scatter. The full list was thinned out, with actives kept by preference.

The molecules below were run against Ubiquitin carboxyl-terminal hydrolase 2 (Homo sapiens) (UniProt O75604) (assay: qHTS Assay for Inhibitors of Ubiquitin-specific Protease USP2a Using CHOP2 as the Reporter). Details: USP2 core, Ub-CHOP2 coupled fluorogenic reporter, 485/531; series mostly up to 38.3 µM.
Description: NIH Molecular Libraries Screening Centers Network [MLSCN] NIH Chemical Genomics Center [NCGC] MLSCN Grant: XO1-MH079852-01 PI Name: Nicholson, Ben. Progenra Inc, Malvern, PA NCGC Assay Overview: Homeostasis of cellular proteins is maintained through a combination of synthesis and degradation. The pathway that accounts for the majority of protein degradation is the ubiquitin-proteasomal pathway. Ubiquitin (Ub) is highly conserved in all cells and the generation of a multi-Ub chain typically targets proteins for degradation by the proteasome. However, ubiquitination is highly reversible and dynamic. Deubiquitination, the reverse process, is catalyzed through the action of enzymes referred to as isopeptidases or deubiquitinating enzymes (DUBs). This group of enzymes is collectively responsible for maintaining adequate pools of free ubiquitin and regulating the ubiquitination status of cellular proteins. The class of DUBs referred to as the ubiquitin-specific proteases (USP) family functions endoproteolytically to cleave Ub chains from a wide range of protein substrates. USP2a deubiquitinates fatty acid synthase (FASN) which has recently been identified as an emerging oncology target. To identify inhibitors of USP2a a cell-free assay was employed. […] The reporter enzyme chosen is an enterokinase called CHOP2, which is activated when the Ub is cleaved by USP2. The free and now activated reporter can subsequently act on its reporter substrate. Thus, this coupled assay gives a fluorescent read-out at excitation/emission wavelengths of 485/531. The assay was developed by Progenra, Inc. and has been licensed for sale by LifeSensors, Inc. as Ub-CHOP2-Reporter-Kit (#PR1101).
NCGC Assay Protocol Summary: The assay buffer, prepared fresh at the day of the assay, contains 20mM Tris-HCl pH 8.0, 2mM CaCl2, 2mM beta-Mercaptoethanol, 0.05% CHAPS. 3ul of 20nM (10nM final) USP2 core, which is stored on ice, is dispensed into a medium-binding black solid Kalypsys 1,536 well plate using the Kalypsys dispenser. The assay plate is then pinned with 23nL compound with the Kalypsys pintool in columns 5-48. The controls are pinned as follows: column 1 two-fold dilutions of 2M NEM in duplicate; column 2 2M NEM (final concentration 38.2mM); column 3&4 DMSO. The assay plate is incubated at RT for 30min. Subsequently, 1.5uL of 100nM (25nM final) Ub-CHOP2 and 1.5uL of 100nM (25nM final) Reporter Substrate (both stored on ice and protected from light) were dispensed into the plate using the Kalypsys dispenser. Plates were read after 60min RT incubation on a ViewLux (Perkin Elmer) plate reader using the following wavelengths Ex 485nm /Em 531nm. Data were normalized to the to AC100 inhibition (NEM). Concentration-response curves were fitted to the normalized data and the concentration-response curves were then classified based on curve quality (r2), response magnitude and degree of measured activity. The time zero reading was used to flag fluorescence artifacts. Keywords: ubiquitination, deubiquitination, proteases, profluorescent, MLSMR, MLPCN, NIH Roadmap, qHTS, NCGC
Potency is read from the fitted curve at half-maximal effect.

Chain of Ubiquitin carboxyl-terminal hydrolase 2 (Homo sapiens) (O75604 whole entry, looked up): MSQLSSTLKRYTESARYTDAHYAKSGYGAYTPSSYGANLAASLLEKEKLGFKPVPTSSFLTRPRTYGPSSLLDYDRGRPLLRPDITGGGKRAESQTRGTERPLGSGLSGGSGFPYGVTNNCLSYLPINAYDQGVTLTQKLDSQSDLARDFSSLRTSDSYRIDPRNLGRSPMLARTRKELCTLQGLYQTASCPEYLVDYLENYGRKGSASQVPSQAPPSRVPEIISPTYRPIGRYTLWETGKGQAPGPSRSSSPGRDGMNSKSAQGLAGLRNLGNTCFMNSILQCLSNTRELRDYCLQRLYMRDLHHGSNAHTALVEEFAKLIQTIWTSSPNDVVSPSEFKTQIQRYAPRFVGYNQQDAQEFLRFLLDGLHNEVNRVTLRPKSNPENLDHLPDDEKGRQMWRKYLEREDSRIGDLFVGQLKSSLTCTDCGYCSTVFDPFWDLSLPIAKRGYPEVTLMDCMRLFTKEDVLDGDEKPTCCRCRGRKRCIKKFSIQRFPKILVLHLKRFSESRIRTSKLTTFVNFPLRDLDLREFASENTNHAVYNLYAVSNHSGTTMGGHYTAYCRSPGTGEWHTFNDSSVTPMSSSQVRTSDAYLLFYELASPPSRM

| SMILES | Potency |
| --- | --- |
| Cc1ccnc(-n2c(C)cc(/C=C3\C(=O)NC(=S)N(C)C3=O)c2C)c1 | inactive |
| O=C(OCC1O[C@@H](OC(=O)c2cc(O)c(O)c(O)c2)[C@@H](OC(=O)c2cc(O)c(O)c(O)c2)[C@@H](OC(=O)c2cc(O)c(O)c(O)c2)[C@@H]1OC(=O)c1cc(O)c(O)c(O)c1)c1cc(O)c(O)c(O)c1 (stereo not given in full) | 6.31 µM (active) |
| CC12CN3CC(C)(CN(C1)C3c1cccs1)C2 (stereo not given) | inactive |
| NC(=O)Cn1cc(C(=O)c2ccccc2F)c2ccccc21 | inactive |
| CC(C)(C)[C@]1(O)C[C@@H]2OC(=O)C[C@@]23C(=O)O[C@@H]2OC(=O)[C@H](O)[C@]213 | inactive |
